# Records with an inconclusive call do not appear. A number with no mark means an inactive call. The call rests on the fitted dose curve; in most records, active means well fitted cell-killing curve with a large enough effect; inconclusive means small, poorly fitted or top-dose-only effect, or effect the other way; inactive means flat fitted curve, though single readings scatter. Where a SMILES comes first, the peptide text is derived from it. [ ]: non-standard residue; d: D form. ξ: configuration not given here. ξPhe(βξ-Me) = CC(c1ccccc1)C(N)C(=O)O; ξLac(3-iPr) = CC(C)CC(O)C(=O)O; NMeV = CN[CH](C(=O)O)C(C)C; GABA = NCCCC(=O)O; βAla = NCCC(=O)O
# System: CAOV3
# Test: Primary qHTS to identify gynecologic anti-cancer compounds using libraries of approved drugs and bioactive compounds (AID 1345084); further: nearly all actives have a fitted effect of over 55% in size
# Settings: Gynecologic cancer cell panel viability, ATPlite luminescence, 48 h; series mostly up to 57.5 µM; activity change, negative = cytotoxicity: at the top concentration
# Method in brief: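 Five-point cytotoxicity, 48 h drug exposure at 37 C, 5% CO2, on cells seeded 16 h beforehand. ATP content read by ATPlite luminescence.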
# On the % scale 0 is the no-effect control and ±100 the full control effect.
row,SMILES,"activity change, negative = cytotoxicity"
1,Nc1nc(Nc2ccc(S(N)(=O)=O)cc2)n(C(=S)Nc2c(F)cccc2F)n1,-6.1%
2,CS(=O)(=O)c1ccc(-c2nnc(/C=C/c3nnc(-c4ccc(C#N)cc4)o3)n2-c2ccccc2Cl)nc1,6.69%
3,Cc1ccc(-c2ccc3c(ccc4sc5c(c43)NC[C@@H](C)NC5=O)n2)cn1,0.685%
4,C[C@@H]1O[C@@H](O[C@H]2[C@H](O)[C@@H](O[C@@H]3O[C@H](CO)[C@@H](O)[C@H](O[C@@H]4O[C@H](CO)[C@@H](O)[C@H](O)[C@H]4O)[C@H]3O)[C@H](O[C@H]3CC[C@@]4(C)C(=CC[C@@H]5C4CC[C@@]4(C)C5C[C@@H]5OC6(CC[C@@](C)(CO[C@@H]7O[C@H](CO)[C@@H](O)[C@H](O)[C@H]7O)O6)[C@@H](C)[C@@H]54)C3)O[C@@H]2CO)[C@H](O)[C@H](O)[C@H]1OC1OC(CO)C(O)C(O)C1O (stereo not given in full),7.26% [at 6.55 µM]
5,CC(C)[C@H]1CC[C@@]2(O)COC(=O)[C@H]2[C@@H]1/C=C(\CO)C(=O)O,0.106%
6,FC(F)(F)c1cc(-c2ncn(/C=C\c3nnco3)n2)cc(C(F)(F)F)c1,-8.77%
7,CC(C)NCC(C(=O)N1CCN(c2ncnc3c2C(C)CC3O)CC1)c1ccc(Cl)cc1 (stereo not given),-13.5%
8,O=C1NC(=O)C(c2cn3c4c(cccc24)CCC3)C1c1c[nH]c2ccccc12 (stereo not given),-13.2%
9,CC1C(OC(=O)c2ccccc2)C(O)C2C(C(=O)O)=COC(OC3OC(CO)C(O)C(O)C3O)C12 (stereo not given),3.9% [at 25.3 µM]
10,CC(C)(C)CCN1C[C@@H]2C(CNC(=O)c3cc(Cl)cc(Cl)c3)[C@@H]2C1 (stereo not given in full),-6.8%
11,O=C(CN1C(=O)C2(CCCC2)NCC1c1cc(F)cc(F)c1)Nc1ccc2c(c1)CC1(C2)C(=O)Nc2ncccc21 (stereo not given),-5.15%
12,N[C@H]1Cc2ccccc2N(O)C1=O,-4.07%
13,COc1cc(OC)cc(C(=O)Nc2ccc(Cl)c(-c3nc4ccc(N(C)C)cc4[nH]3)c2)c1,0.194%
14,CCC(CC)C(=O)Nc1sc2c(c1C#N)CCC(C(C)(C)CC)C2 (stereo not given),22.7%
15,CC1(C)CC2C(C1)C(C)(O)C13CC1(COC3=O)C2O (stereo not given),-10.9%
16,NC(=O)c1cccc(-c2cc(OC(=O)NC3CCCCC3)ccc2O)c1,8.18%
17,CC1=C(CCC(C)CC(=O)O)[C@@]2(C)CCCC(C)(C)C2CC1=O (stereo not given in full),-0.836% [at 38.5 µM]
18,Cc1c[nH]c2nccc(Oc3c(F)cc(Nc4cc(Cl)nc(N)n4)cc3F)c12,-3.77%
19,CCOC(=O)c1cc(C#N)c(N2CCC(C(=O)NS(=O)(=O)Cc3ccccc3)CC2)nc1C,6.26%
20,COc1cc(O)cc(C)c1C(=O)O[C@H]1[C@@H](OC(C)=O)[C@H](n2ccc(=O)[nH]c2=O)O[C@@H]1CO,-1.37% [at 25.3 µM]

row,SMILES,"activity change, negative = cytotoxicity"
1,C=C[C@]1(C)C=C2CCC3C(C)(CCC[C@@]3(C)C(=O)O)C2CC1 (stereo not given in full),4.83% [at 38.5 µM]
2,C[C@@H]1O[C@@H](O[C@H]2[C@H](O)[C@@H](C(=O)O)O[C@@H](O[C@H]3CC[C@@]4(C)C(CC[C@]5(C)C4CC=C4C6CC(C)(C)CC[C@]6(C(=O)O)CC[C@]45C)C3(C)C)[C@@H]2O[C@@H]2OC[C@@H](O)[C@H](O)[C@H]2O)[C@H](O)[C@H](O)[C@H]1O (stereo not given in full),-1.86% [at 11.6 µM]
3,CC(=O)OC/C=C(\C)C(CC1C(C)=C(OC(C)=O)C(=O)C2C(C)(C)C(O)CCC12C)OC(C)=O (stereo not given),3.19% [at 25.3 µM]
4,CC1NC(=O)CCCNC(=O)C(Cc2c[nH]c3ccccc23)NC(=O)C(C)NC(=O)C(C(C)C)NC(=O)C(C(C)c2ccccc2)NC(=O)C(C(C)C)NC1=O (stereo not drawn) (cyclo([GABA]AV[ξPhe(βξ-Me)]VAW); configuration not given here),9.46% [at 25.3 µM]
5,C/C=C(\C)C(=O)O[C@@H]1CC2[C@@H](CC=C3C[C@@H](O[C@H]4C[C@H](OC)[C@H](O[C@H]5C[C@H](OC)[C@H](O[C@@H]6O[C@H](C)[C@@H](O[C@H]7C[C@H](OC)[C@H](O[C@@H]8O[C@H](CO)[C@@H](O)[C@H](O)[C@H]8O)[C@@H](C)O7)[C@H](OC)[C@H]6O)[C@@H](C)O5)[C@@H](C)O4)CC[C@@]32C)[C@@]2(O)CC[C@H](C(C)=O)[C@@]12C (stereo not given in full),9.95% [at 6.55 µM]
6,COc1c(/C=C/C(C)(C)O)ccc2c1C(=O)OCc1cc(C)cc(O)c1O2,-0.667% [at 38.5 µM]
7,CCOCc1cc(OC)c(-c2ccc(C[C@H](NC(=O)c3c(F)cccc3F)C(=O)O)cc2)c(OC)c1,-1.4%
8,Cc1nc([C@](C)(O)CO)sc1-c1cnc(N)c(O[C@H](C)c2cc(F)ccc2-n2nccn2)c1,-5.09%
9,OC[C@H]1O[C@@H](O[C@H]2[C@H](OCc3ccccc3)O[C@H](CO[C@@H]3OC[C@@H](O)[C@H](O)[C@H]3O)[C@@H](O)[C@@H]2O)[C@H](O)[C@@H](O)[C@@H]1O,-0.389% [at 25.3 µM]
10,CC1(C)C[C@H](O)C[C@@]2(C)OC(=O)C=C12,-7.55%
11,C=C(C(=O)O)C1CC2=C(C)CCCC2(C)C[C@@H]1O (stereo not given in full),-10%
12,CC[C@@](C)(Nc1ccnc(-c2c[nH]c3ncccc23)n1)C(=O)NCC(F)(F)F,7.86%
13,COc1ccc(-c2c(-c3cc(C(=O)O)ccn3)ncn2C)cc1,17.5%
14,Cc1nc(C)c(-c2ccc(C3CCC(CC(=O)O)CC3)cc2)nc1C(N)=O (stereo not given),-18.5%
15,CC(C)CC1OC(=O)C2CCCN2C(=O)CCNC(=O)C(Cc2ccccc2)NC(=O)C(C(C)C)N(C)C(=O)C(C(C)C)N(C)C1=O (stereo not given) (cyclo([ξLac(3-iPr)][NMeV][NMeV]F[βAla]P); configuration not given here),-7.1% [at 25.3 µM]
16,C=C1C(O)C[C@@H]2C(C(=O)O)=CO[C@@H](O[C@@H]3O[C@H](CO)[C@@H](O)[C@H](O)[C@H]3OC(=O)c3ccc(O)cc3)[C@H]12 (stereo not given in full),-11.8% [at 25.3 µM]
17,CC(O)CCC1C(CO[C@@H]2O[C@H](CO)[C@@H](O)[C@H](O)[C@H]2O)CC(O)CC1(C)C (stereo not given in full),-5.78% [at 38.5 µM]
18,CC1=C2C(O)C(=O)OC(c3ccoc3)C2(C)CCC1O (stereo not given),9.86%
19,O=C(Nc1ccccc1-c1cn2c(CN3CCNCC3)csc2n1)c1ccc2ccccc2n1,19.3%
20,COC(=O)CC(C)(O)CC(=O)OCc1ccc(O[C@@H]2O[C@H](CO)[C@@H](O)[C@H](O)[C@H]2O)cc1 (stereo not given in full),9.07% [at 25.3 µM]

# — PubChem BioAssay (NCATS)
